In the library only some 17% were active in any assay of this set; here they are far more common.
HepG2 tox – HepG2 cytotoxicity, counter-screen for TGF-b inhibitors. HepG2 CAGA-GFP viability, ATP luminescence, 18 h. Potency, µM (titrated, usually from 46.1 µM), inactives show at the highest dose activity change, negative = cytotoxicity, actives largely listed as cytotoxic. 0.76% of 410,000 active. AID 588856
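HepG2 CAGA-GFP cells (1000/well, DMEM with 1% FBS) received compound, then TGF-beta at 500 pg/mL final, and were incubated 18 hours at 37 degrees C. Viability was read by CellTiter-Glo luminescence. Media-only wells were set as complete cell-killing and DMSO as no toxicity.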
HT1080 IDH1KD tx – kills HT-1080 cells with IDH1 knockdown. 2% of 360,000 active. HT-1080 IDH1 knockdown viability, ATP luminescence, 48 h. Potency, µM (top dose mostly 46.1 µM), without a hit: at the highest dose activity, negative = toxicity, usual class: cytotoxic. AID 686971;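 further: 0% = DMSO wells and -100% = cell-free medium wells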
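IDH1KD HT-1080 cells, 750/well, RPMI + 5% FBS; compound pinned after 2 h settling; 48 h, 37 °C; CellTiter-Glo luminescence; % activity normalised to DMSO and no-cell wells; curves fitted, classed by r2 and efficacy.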
TDP1 cell CPT – growth inhibition of DT40 Tdp1-/-;hTDP1 cells with camptothecin (screen for TDP1 inhibitors) | chicken DT40 Tdp1-/-;hTDP1 cells + 20 nM CPT, ATP luminescence, 48 h | Potency, µM (titrated, usually from 46.2 µM), for inactives: at the highest dose activity change, negative = growth inhibition, usual class: inhibitors | 12% of 420,000 active | AID 686979; further: on the % scale 0 is the no-effect control and ±100 the full control effect; nearly all actives have a fitted effect of over 55% in size
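Chicken DT40 Tdp1-/- cells complemented with human TDP1, 400 cells/well, exposed to compounds plus 20 nM camptothecin for at least 48 h at 37 C; viability read as ATP content by CellTiter-Glo luminescence.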
HT1080-NT tox – kills 2HG-producing HT-1080-NT fibrosarcoma cells; HT-1080-NT fibrosarcoma viability, CellTiter-Glo ATP luminescence, 48 h; Potency, µM (titrated, usually from 46.1 µM), without a hit: top-dose activity, negative = less viability, most hits filed as cytotoxic; 1.6% of 360,000 active; AID 686970;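 further: NT is the 2HG producing partner of a matched IDH1 knockdown line; 0% = DMSO-treated cells and -100% = media-only wells without cells; nearly all actives have a fitted effect of over 55% in size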
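Viability by CellTiter-Glo luminescence after 48 h compound exposure at 37C of HT-1080-NT cells (750/well, RPMI, 5% FBS). % activity scaled between DMSO wells and medium-only wells, then curve-fitted and categorized by curve class.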
DT40 TDP1 no CPT – qHTS for Inhibitors of human tyrosyl-DNA phosphodiesterase 1 (TDP1): qHTS in cells in absence of CPT | DT40 Tdp1-/- hTDP1 cells, no CPT, ATP luminescence, 48 h | Potency, µM (titrated, usually from 46.2 µM), for the others: at the top dose activity change, negative = growth inhibition, usual class: inhibitors | 15% of 420,000 active; further: on the % scale 0 is the no-effect control and ±100 the full control effect; nearly all actives have a fitted effect of over 55% in size
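Readout: luminescence from CellTiter-Glo after 30 min in the dark at RT. Cells: DT40 Tdp1-/- with stable hTDP1, 400/well. Exposure: compounds alone, ≥48 hr, 37 °C.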
TGFb SMAD3 inh – TGF-b pathway inhibition; HepG2 CAGA-GFP TGF-b/SMAD3 reporter, GFP fluorescence, 18 h; TGF-beta stimulated, 500 pg/mL final; Potency, µM (titrated, usually from 46.1 µM), without a hit: top-dose activity, negative = inhibition, hits mostly inhibitors; 1.2% of 410,000 active; AID 588855; further: on the % scale 0 is the no-effect control and ±100 the full control effect; nearly all actives have a fitted effect of over 65% in size
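HEPG2 CAGA-GFP cells (1000/well, DMEM with 1% FBS) were pre-incubated 2 h at 37 degrees C, given compound by pin tool, then stimulated with TGF-beta at 500 pg/mL final for 18 h before per-cell GFP fluorescence imaging.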
Numbers without * were called inactive; u = inconclusive; x = not tested or not shown. The call rests on the fitted dose curve; in most records, active means well fitted curve in the direction sought with a large enough effect; inconclusive means small, poorly fitted or top-dose-only effect, or another doubt; inactive means no such curve, though single readings can be large; an effect the other way counts as inactive or inconclusive. Potency means the concentration at half of the fitted maximal effect.

SMILES	HepG2 tox	HT1080 IDH1KD tx	TDP1 cell CPT	HT1080-NT tox	DT40 TDP1 no CPT	TGFb SMAD3 inh
COc1ccc(CNC(=O)[C@@H](NC(=O)C2CCN(C(=O)[C@@H](N)CCSC)CC2)C(C)C)cc1	-1%	3%	3%	-4%	-2%	24%
COc1ccccc1N(C(=O)Cn1nnc(-c2ccc(C)o2)n1)C(C(=O)NC1CCCC1)c1ccncc1 (stereo not drawn)	-14%	-3%	-7%	-6%	-1%	1%
O=C(O)CSc1nnc(-c2cccc(S(=O)(=O)N3CCOCC3)c2)n1-c1ccc(F)cc1	-6%	0%	3%	11%	11%	1%
CCc1ccc(CN(C)C(=O)C2CCC(=O)N(CC3CCCCC3)C2)cc1 (stereo not drawn)	-33%	-9%	23µM*	-5%	u	u
Oc1ccc(-c2nccc(-c3ccc(F)cc3)n2)cc1	-65%	-27%	10%	-23%	u	0%
COC(=O)[C@H](C)NS(=O)(=O)C1CC1	-1%	x	-4%	x	-20%	-7%
N=c1c2c(n(Cc3ccc(Br)cc3)c3c1CCC3)CCCC2	-17%	18µM*	0.92µM*	21µM*	0.52µM*	u
CCOC(=O)C1=C(c2ccccc2)NC(N)=NC1c1ccc(OCc2ccc(C(=O)OC)cc2)cc1 (stereo not drawn)	-53%	21µM*	u	23µM*	13µM*	u
O=C(Nc1cccc(Cl)c1)N1CCN2C(=O)c3ccccc3C12c1ccccc1 (stereo not drawn)	-19%	u	u	u	18µM*	u
O=[N+]([O-])c1ccc(N2CCN(C(=S)Nc3ccccc3)CC2)cc1	0%	-6%	-20%	0%	u	-2%
Cc1ncc(CO)c2c1Oc1nc(-c3ccc(F)cc3)nc(SCC(=O)N3CCCCC3)c1C2	-4%	x	16µM*	x	9.2µM*	-2%
CCCCCC(=O)NC(Nc1ccc(S(N)(=O)=O)cc1)C(Cl)(Cl)Cl (stereo not drawn)	-1%	-2%	16µM*	9%	u	u
Cc1cccc(C)c1Nc1c(-c2ccccn2)nc2c(C)cccn12	-31%	x	16µM*	x	26µM*	0%
CCOC(=O)C(C)(C)N(Cc1ccccc1C)S(=O)(=O)c1ccc(Cl)c([N+](=O)[O-])c1	-21%	u	u	u	12µM*	7%
Cc1cc(C(=O)N/N=C/c2c(C)n(C)c3ccccc23)n[nH]1	10%	8%	19%	-3%	u	4%
Cc1ccccc1CN1C(=O)C(O)(CC(=O)c2ccncc2)c2ccccc21 (stereo not drawn)	3%	-16%	4.6µM*	-16%	3.3µM*	u
COc1ccc(CC2=CC(=O)c3ccccc3C2=O)cc1	-102%	u	1.8µM*	u	2.1µM*	u
COc1cccc(CN2CCN(C3CCN(c4ccccc4F)CC3)CC2CCO)c1 (stereo not drawn)	1%	-7%	u	-7%	u	-6%
O=c1c2cc(Cl)cc(Cl)c2nc2n1CCC2	3%	8%	-4%	11%	-4%	4%
CC1CCc2nc(NC(=O)c3ccc(N4C(=O)CCC4=O)cc3)sc2C1 (stereo not drawn)	-23%	5%	-2%	0%	u	0%
O=[N+]([O-])c1ccccc1S(=O)(=O)c1ccccc1	-16%	0%	-24%	-2%	17%	-6%
CCc1sc(C(=O)N(CCOC)c2c(N)n(Cc3ccccc3)c(=O)[nH]c2=O)cc1C	2%	-1%	-3%	3%	6%	6%
Nc1cc(OC(=O)c2ccc(F)cc2)nn1S(=O)(=O)c1ccccc1	-28%	-12%	4%	-5%	-22%	-12%
O=C(c1ccc(C23CC4CC(CC(C4)C2)C3)o1)N1CCOCC1	-32%	u	u	-18%	23µM*	u
CCCCNC(=S)NNC(=O)c1ccc(Br)o1	8%	2%	u	3%	u	-2%
SMILES	HepG2 tox	HT1080 IDH1KD tx	TDP1 cell CPT	HT1080-NT tox	DT40 TDP1 no CPT	TGFb SMAD3 inh
Cc1cccc(N(C)C(=O)CN(C)S(=O)(=O)c2ccc3[nH]c4c(c3c2)CCCC4)c1	-24%	x	23µM*	x	u	u
CCC(=O)N1CCN(c2ccc(NC(=O)c3ccc([N+](=O)[O-])o3)cc2)CC1	-45%	5.2µM*	4.6µM*	6.5µM*	21µM*	u
COc1ccccc1NC(=O)CN1CCN(c2ccccc2F)CC1	-17%	-1%	21µM*	2%	u	-20%
CSc1ccc(CCNC(=O)C2CCCN(c3ncnc4c3nc3n4CCCCC3)C2)cc1 (stereo not drawn)	-19%	-6%	u	-5%	u	-17%
Cc1nc(C)c(C(=O)N2CCCC(C(=O)c3cc(F)ccc3F)C2)s1 (stereo not drawn)	3%	1%	-29%	-1%	u	-20%
CCCOc1ccc(-c2cc(C(F)(F)F)c(C#N)c(SCCC(=O)O)n2)cc1	-37%	x	u	x	u	12%
O=S1(=O)CCOC[C@H](c2ccccc2)N1Cc1ccc(F)cc1	-15%	x	u	x	11µM*	-23%
COc1ccc(-c2csc(NC(=S)NC(=O)/C=C/c3ccco3)n2)cc1Br	0%	2.6µM*	1.8µM*	3.7µM*	3.7µM*	-18%
CC(C)(C)OC(=O)NCCCCCNC(=O)c1[nH]cnc1C(=O)Nc1ccc(Cl)cc1	18µM*	u	u	u	15µM*	u
CC(=O)N1c2ccccc2C(=O)C1N1CCN(c2ccc(F)cc2)CC1 (stereo not drawn)	-17%	x	u	x	15µM*	-17%
Cc1nc(N2CCN(C(=O)c3ccc(Cl)cc3)CC2)c(C#N)c2c1COC(C)(C)C2	-1%	-16%	29µM*	-9%	u	8%
Cc1cc(Nc2ccc(O)cc2)ccc1N	-8%	x	5µM*	x	3.2µM*	-12%
COc1ccc(-c2ccccc2)cc1NC(=O)c1cccs1	11%	-22%	1%	-17%	u	-12%
